The campaign covered roughly 5,500 compounds. About 2,000 (36%) were called active. Another 18% or so got no clear call; they are omitted. No stated cut-off is given here; in the data, active means normalized growth mostly below about 0.91 (no sharp cut-off); inconclusive means no clear call, values can overlap the other calls; inactive means mostly above about 0.92. The list shows a part of the results.
Experiment: chemical genetic growth profiling, strain panel (AID 1159580);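 further: tested at 20 µM; growth read once vehicle control cultures reached saturation at 30 °C; 1 = growth at the plate median or of vehicle wells; lower values mean less growth of the strain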
Settings: S. cerevisiae deletion strains, growth OD

Measured: normalized growth

CCC1(O)C(=O)OCc2c1cc1n(c2=O)Cc2cc3ccccc3nc2-1 (stereo unspecified)
active: locus YAL013W, strain DEP1, active compounds read low 0.872 | locus YDR363W, strain ESC2, active compounds read low 0.724 | locus YGR229C, strain SMI1, active compounds read low 0.672 | locus YMR307W, strain GAS1, active compounds read low 0.904 | locus YNL224C, strain SQS1, active compounds read low 0.897 | locus YOR083W, strain WHI5 (second series), active compounds read low 0.867
inactive: locus YAL040C, strain CLN3, active compounds read low 0.953 | locus YCL061C, strain MRC1 (second series), active compounds read low 0.977 | locus YER002W, strain NOP16, active compounds read low 0.971 | locus YGR078C, strain PAC10, active compounds read low 1.01 | locus YMR263W, strain SAP30, active compounds read low 0.98 | locus YNL128W, strain TEP1, active compounds read low 0.906 | locus YNL175C, strain NOP13, active compounds read low 0.998 | locus YNL197C, strain WHI3, active compounds read low 0.976 | locus YNL322C, strain KRE1, active compounds read low 0.971 | locus YPL241C, strain CIN2, active compounds read low 0.984

Reference: PubChem BioAssay AID1159580 (chemical genetic matrix, 2015)
